Screening results: PubChem, National Center for Advancing Translational Sciences (NCATS)
AmpC inh detg: blocks E. coli AmpC beta-lactamase in detergent assay; Potency, µM (top dose mostly 114 µM), usual class: inhibitors; AID 485294; 370,000 tested, 0.041% active; AmpC hydrolysis of nitrocefin, absorbance 480 nm, 0.01% Triton; also: nearly all actives have a fitted effect of over 25% in size
Target sequence (P00811 whole entry, looked up): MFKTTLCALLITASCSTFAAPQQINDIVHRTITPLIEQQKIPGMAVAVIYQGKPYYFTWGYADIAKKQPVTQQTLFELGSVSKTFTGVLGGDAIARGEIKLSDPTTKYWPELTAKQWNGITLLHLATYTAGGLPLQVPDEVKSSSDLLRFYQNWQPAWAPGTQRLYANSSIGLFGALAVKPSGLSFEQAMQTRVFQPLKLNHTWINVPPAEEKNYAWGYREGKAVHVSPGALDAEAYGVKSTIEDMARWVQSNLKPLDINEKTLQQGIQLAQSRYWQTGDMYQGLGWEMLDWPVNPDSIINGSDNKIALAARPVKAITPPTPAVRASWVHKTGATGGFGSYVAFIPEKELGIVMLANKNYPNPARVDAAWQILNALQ
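AmpC (5.3 nM in the dispensed reagent) in 20 mM phosphate pH 7.0 with 0.01% (detergent screen) or 0.0001% Triton X-100 was preincubated with compounds for 15 min at room temperature. Nitrocefin was then added from an 800 uM solution, and hydrolysis was followed at 480 nm.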
AmpC no deterg: inhibitors of E. coli AmpC beta-lactamase without detergent | AmpC nitrocefin hydrolysis, absorbance 480 nm, 0.0001% Triton | P00811 | Potency, µM (series often up to 57.1 µM), hits mostly inhibitors | 330,000 tested, 0.52% active | AID 485341; also: nearly all actives have a fitted effect of over 20% in size
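AmpC (5.3 nM in the dispensed reagent) in 20 mM phosphate pH 7.0 with 0.01% (detergent screen) or 0.0001% Triton X-100 was preincubated with compounds for 15 min at room temperature. Nitrocefin was then added from an 800 uM solution, and hydrolysis was followed at 480 nm.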
NS1 function inh: blocks influenza NS1 protein function; Potency, µM (top dose mostly 46.1 µM); 270,000 tested, 0.4% active; calls by dose curve; also: actives are rising curves; nearly all actives have a fitted effect of over 50% in size
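Recovery from NS1-induced slow growth read by OD600 in budding yeast switched to galactose assay medium (pH 6.0, -URA) at 1:100 dilution. Compound 23 nl per well; the matching strain lacking NS1 serves as control.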
Shiga toxin inh: blocks Shiga toxin action in Vero cells; inhibition, % at 38.7 µM; AID 2315; Vero cells, Shiga toxin protein synthesis inhibition reporter; 290,000 tested, 9.2% active; in the data active = inhibition mostly above about 28%, no sharp cut-off; inactive = mostly below about 43%
CHX counter: counter-screen for Shiga toxin inhibitors: cycloheximide protein synthesis inhibition; cell reporter, cycloheximide protein synthesis inhibition counterscreen; max response, %; 300,000 tested, 12% active; AID 2314; in the data active = max response mostly above about 13%, no sharp cut-off; inactive = mostly below about 14%; also: read at 38.3 µM for the half of the compounds with a filed dose
A number is an active result; – = inactive; ? = inconclusive; · = no result shown; + = active, no number; [ ] = remark or other dose. The full list was thinned out, with hits kept by preference. Unless noted, calls follow the shape of the dose curve; as a rule, active = well fitted curve in the direction sought with a large enough effect; inconclusive = small, poorly fitted or top-dose-only effect, or another doubt; inactive = no such curve, though single readings can be large; an effect the other way counts as inactive or inconclusive.

SMILES	AmpC inh detg	AmpC no deterg	NS1 function inh	Shiga toxin inh	CHX counter
O=C(NCCc1cccs1)C1CC(c2ccc([N+](=O)[O-])cc2)=NO1 (stereo unspecified)	–	–	–	77	59
COc1ccc(C2CC(=O)N(Cc3ccc(F)cc3)c3ccccc3S2)cc1OC (stereo unspecified)	–	·	·	·	·
Cc1ccc(OCC(=O)Nc2cccnc2Cl)cc1C	–	–	–	58.4	17.8
O=C(OCC(=O)c1c[nH]c2ccccc12)c1ccc(Br)o1	–	–	–	110.7	26.1
COc1ccc(/C=N/Nc2nnc(C)n2N)cc1OC	–	–	·	–	–
O=S(=O)(c1ccc(Cl)cc1)c1nc(-c2ccccc2)oc1N1CCN(c2ccccc2)CC1	–	·	·	·	·
Cc1cc(C)cc(N2C(=O)CC(c3ccc(C(F)(F)F)cc3)C3=C2COC3=O)c1 (stereo unspecified)	–	·	·	·	·
CC(C)(C)n1ncc2c(=O)n(CC(=O)c3ccccc3)cnc21	–	–	–	81	56
COc1ccc(CNc2nc3nc(C)cc(C)n3n2)cc1	–	–	–	34.5	–
CCCOC(=O)c1ccc(NC(=O)Cc2csc(C)n2)cc1	–	·	·	·	·
NC(=O)c1c(NC(=O)c2ccc([N+](=O)[O-])o2)sc2c1CCCC2	?	–	–	–	–
COc1ccc(N(C)S(=O)(=O)c2ccc3c(c2)NC(=O)CO3)c(OC)c1	–	–	–	–	–
CCOc1ccc2nc(NS(=O)(=O)c3cccs3)sc2c1	?	–	–	·	–
Cc1cc(=O)[nH]c(N/N=C/c2cccs2)n1	–	–	–	–	23.3
CCc1ccc(NC(=O)c2cccnc2)cc1	–	–	–	73	32
Cc1ccc2nc(/C(C#N)=C/c3ccc(O)c(O)c3)[nH]c2c1	–	20µM	?	92	60
Clc1ccc(CSc2ccc(-c3ccco3)nn2)cc1	–	–	·	125.6	23.4
COc1ccc(NC(=O)CCCn2c(=O)c3cccn3c3ccccc32)c(OC)c1	–	·	·	·	·
Cc1ccc(F)cc1NCC(=O)Nc1ccc(Cl)cc1F	–	–	–	–	–
COc1cc(/C=C2/C(=O)NN(c3cccc(Cl)c3)C2=O)cc(OC)c1O	–	–	?	–	–
Cc1ccc(C2=NN=C(NC(=O)C(F)(F)F)SC2)cc1	–	–	–	111	27
C=C1C(=O)O[C@H]2C[C@@H](C)[C@@H]3C=CC(=O)[C@@]3(C)C[C@H]12	–	–	–	46.7	40.2
c1ccc(Cc2cc(-c3ccccc3)on2)cc1	–	–	–	90	36
Cn1c(SCCN2CCCCC2)nnc1-c1ccccc1Br	?	–	–	–	–
CCCCCCC(=O)Nc1ccc(Cl)cn1	–	·	–	100	32
SMILES	AmpC inh detg	AmpC no deterg	NS1 function inh	Shiga toxin inh	CHX counter
COC(=O)CC1c2cc(OC)c(OC)cc2CCN1C(=O)Nc1ccc(C)cc1Cl (stereo unspecified)	–	·	·	·	·
CCCCC[C@@H]1C=C(C(=O)O)[C@H](c2cccc(C)c2)N1S(=O)(=O)c1ccc(C)cc1	·	–	·	·	·
COc1ccc(S(=O)(=O)c2c(SC)nn(CC(=O)Nc3cccc(C)c3C)c2N)cc1	–	·	·	·	·
COc1ccc2nc(NC(=O)CN(C)S(=O)(=O)c3cccs3)sc2c1	–	?	–	58	23
Cc1cc(NC(=O)C(C)C)ncc1NC(=O)c1ccccn1	–	–	–	129.2	30.1
Cc1cn2c(=O)cc(COc3ccccc3NC(=O)c3ccccc3C)nc2s1	–	·	·	·	·
Cc1c(C(=O)N2CCc3ccccc3C2)oc2ccccc12	–	–	–	74	39
CCc1ccc2c(c1)C(c1ccc(N3CCOCC3)cc1)=NNC(c1ccncc1)=N2	–	–	–	–	–
O=C(Nc1cccc([N+](=O)[O-])c1)c1ccc2ccccc2c1O	–	–	–	–	37
Cc1cc2c(cc(C(=O)OC(C(=O)NCC3CCCO3)C(C)C)n2C)o1 (stereo unspecified)	–	–	–	–	15
Cc1cc(C)n2nc(C(=O)Nc3ccc(S(=O)(=O)N4CCCC4)cc3)nc2n1	–	–	–	–	–
Cc1cc(C)n(Cc2ccc(NC(=O)c3nn(C)cc3[N+](=O)[O-])cc2)n1	–	–	–	–	–
O=C(CCN1Cc2ccccc2C1)c1ccc2c(c1)OCCO2	–	–	–	–	19.0
O=C(Nc1nncs1)c1cc2c(s1)CCC2	–	–	·	30	21
O=C(NC1CC1)C1=C[C@@H](c2ccccc2)C[C@@H](OCc2ccc(CO)cc2)O1	–	–	–	–	–
O=C(N/N=C/c1ccc(Cl)cc1)c1n[nH]c2c1CCCC2	–	–	–	82.6	40.9
Fc1cccc2sc(Nc3nc4ccccc4s3)nc12	–	–	–	69	56
CC(C)COn1c(=S)[nH]c2ccccc2c1=O	–	–	–	55.2	27.3
CN(C)S(=O)(=O)c1ccc(C(=O)NCCS(=O)(=O)N2CCN(c3ccc(F)cc3)CC2)cc1	?	–	–	–	–
O=C(/C=C/Nc1ccc(F)cc1Br)c1ccccc1	–	–	–	40.2	38.8
CC1(c2ccccc2)CC(C)(C)N(C(=O)c2cccc(Cl)c2)c2ccccc21 (stereo unspecified)	–	·	·	·	·
CCc1cccc(C)c1NC(=O)CSc1n[nH]c(-c2ccccc2)n1	–	·	·	·	·
CCCCc1nnc(NC(=O)c2ccc(N3CCCC3=O)cc2)s1	?	–	·	·	·
Cc1sc(C(=O)Nc2ccc3ccccc3c2)cc1CC(=O)O	?	–	·	–	–
Cc1ccc(NC(=O)NCCCN2CCCC2=O)cc1Cl	–	–	–	74	31
CC1CN=C(NC(=O)c2cccc([N+](=O)[O-])c2)S1 (stereo unspecified)	–	–	?	26	28
Cc1ccc(Cl)cc1NC(=O)CN1C(=O)C(C)(C)c2cc(S(=O)(=O)N3CCCCC3)ccc21	–	·	·	·	·
Cn1cccc1C(=O)OCc1ccc(C(C)(C)C)cc1	–	–	–	98	32
O=C(c1ccco1)N1CCC(c2nc3c(nnn3Cc3ccccc3Cl)c(=O)[nH]2)CC1	–	–	–	–	–
